# In the supplement of paper PMC6411743:
# ± gives the standard deviation of the averaged measurements. Targets with the largest changes are over-represented here; the source holds about 6,200 in all.
# Legend:
# Experiment in all cases: NP40-soluble protein abundance relative to vehicle (solubility fold change) (ratio); higher = more soluble protein in presence of AMP-PNP
# A0A087WZ62 = tested on: A0A087WZ62
# How it was run: (§1)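 Across three independent experiments, values are fold changes against the detergent-processed vehicle for each replicate, based on vsn-normalised intensities. The samples were Jurkat crude lysate treated with eight concentrations (0.1 to 10 mM) for 10 min at room temperature and then 3 min at 37 °C. Lysate was solubilised with 0.8% NP40 and benzonase, ultracentrifuged, and the supernatant analysed by TMT-labelled LC-MS/MS.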
# [1] = molecular target: T1, A0A087X0V5|P29728|P29728-2 (UniProt P29728)
# T1 sequence (whole entry): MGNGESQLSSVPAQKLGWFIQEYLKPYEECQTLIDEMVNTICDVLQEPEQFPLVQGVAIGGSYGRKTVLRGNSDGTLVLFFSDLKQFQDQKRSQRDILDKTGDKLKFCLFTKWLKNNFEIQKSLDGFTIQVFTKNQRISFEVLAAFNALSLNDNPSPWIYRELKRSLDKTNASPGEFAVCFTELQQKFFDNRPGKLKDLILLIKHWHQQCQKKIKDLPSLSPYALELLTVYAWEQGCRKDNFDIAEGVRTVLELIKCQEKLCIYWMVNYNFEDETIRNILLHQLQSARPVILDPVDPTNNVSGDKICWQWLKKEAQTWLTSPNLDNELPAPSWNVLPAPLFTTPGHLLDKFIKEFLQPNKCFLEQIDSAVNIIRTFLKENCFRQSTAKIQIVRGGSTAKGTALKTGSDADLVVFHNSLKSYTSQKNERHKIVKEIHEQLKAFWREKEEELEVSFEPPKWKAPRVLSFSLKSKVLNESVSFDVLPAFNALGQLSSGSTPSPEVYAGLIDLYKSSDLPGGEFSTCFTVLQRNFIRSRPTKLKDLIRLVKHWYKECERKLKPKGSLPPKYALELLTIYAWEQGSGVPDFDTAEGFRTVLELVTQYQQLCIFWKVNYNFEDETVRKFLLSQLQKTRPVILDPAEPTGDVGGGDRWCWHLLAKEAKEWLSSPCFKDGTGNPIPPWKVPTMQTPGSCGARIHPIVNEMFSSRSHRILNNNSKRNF
# How it was run: as §1
# A0A087X1K6|H0YK05|Q9Y2Y9 = A0A087X1K6|H0YK05|Q9Y2Y9 (UniProt Q9Y2Y9)
# Chain of A0A087X1K6|H0YK05|Q9Y2Y9 (Q9Y2Y9 whole entry, one chain of several): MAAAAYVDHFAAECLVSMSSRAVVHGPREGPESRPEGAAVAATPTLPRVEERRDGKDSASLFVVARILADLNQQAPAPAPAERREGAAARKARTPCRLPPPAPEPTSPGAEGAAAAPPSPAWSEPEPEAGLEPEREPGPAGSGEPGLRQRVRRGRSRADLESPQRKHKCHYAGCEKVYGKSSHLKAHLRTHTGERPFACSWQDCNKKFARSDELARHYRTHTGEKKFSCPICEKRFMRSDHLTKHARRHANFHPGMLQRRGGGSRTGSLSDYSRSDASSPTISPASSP
# How it was run: as §1
# [2] = molecular target: A0A087X1Z1|A0A0G2JPW5|A0A0G2JQX1|A0A0G2JSA7|Q96RT8|Q96RT8-2 (UniProt Q96RT8)
# Chain of A0A087X1Z1|A0A0G2JPW5|A0A0G2JQX1|A0A0G2JSA7|Q96RT8|Q96RT8-2 (Q96RT8 whole entry, one chain of several): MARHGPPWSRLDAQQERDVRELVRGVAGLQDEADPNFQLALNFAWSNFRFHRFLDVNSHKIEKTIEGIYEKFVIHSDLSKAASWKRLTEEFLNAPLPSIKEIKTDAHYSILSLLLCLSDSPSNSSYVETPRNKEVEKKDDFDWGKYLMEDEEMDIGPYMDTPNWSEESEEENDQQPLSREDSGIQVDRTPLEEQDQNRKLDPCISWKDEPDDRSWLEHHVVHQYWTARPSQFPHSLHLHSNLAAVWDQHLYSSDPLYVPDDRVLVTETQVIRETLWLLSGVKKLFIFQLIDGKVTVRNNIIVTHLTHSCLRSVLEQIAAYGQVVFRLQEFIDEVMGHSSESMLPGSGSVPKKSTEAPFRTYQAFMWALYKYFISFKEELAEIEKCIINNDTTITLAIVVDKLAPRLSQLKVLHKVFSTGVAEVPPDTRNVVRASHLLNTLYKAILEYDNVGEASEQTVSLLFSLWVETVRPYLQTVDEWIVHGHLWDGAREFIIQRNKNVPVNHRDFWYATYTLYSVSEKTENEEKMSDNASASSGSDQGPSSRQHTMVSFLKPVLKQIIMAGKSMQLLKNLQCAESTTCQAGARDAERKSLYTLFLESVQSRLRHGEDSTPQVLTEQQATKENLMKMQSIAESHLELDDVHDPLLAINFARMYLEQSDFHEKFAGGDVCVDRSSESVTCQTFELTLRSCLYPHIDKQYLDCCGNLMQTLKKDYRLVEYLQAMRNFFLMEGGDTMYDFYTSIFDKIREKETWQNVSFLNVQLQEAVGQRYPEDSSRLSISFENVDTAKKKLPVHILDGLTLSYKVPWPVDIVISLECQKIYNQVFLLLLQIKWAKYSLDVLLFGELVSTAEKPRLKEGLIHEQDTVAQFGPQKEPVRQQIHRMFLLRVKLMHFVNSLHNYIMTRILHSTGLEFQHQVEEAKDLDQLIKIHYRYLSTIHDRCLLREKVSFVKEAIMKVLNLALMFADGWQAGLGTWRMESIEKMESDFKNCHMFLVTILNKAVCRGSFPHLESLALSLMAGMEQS
# How it was run: as §1
# [3] = molecular target: A0A096LP25|Q2M2I8|Q2M2I8-2 (UniProt Q2M2I8)
# Chain of A0A096LP25|Q2M2I8|Q2M2I8-2 (Q2M2I8 whole entry, looked up, one chain of several): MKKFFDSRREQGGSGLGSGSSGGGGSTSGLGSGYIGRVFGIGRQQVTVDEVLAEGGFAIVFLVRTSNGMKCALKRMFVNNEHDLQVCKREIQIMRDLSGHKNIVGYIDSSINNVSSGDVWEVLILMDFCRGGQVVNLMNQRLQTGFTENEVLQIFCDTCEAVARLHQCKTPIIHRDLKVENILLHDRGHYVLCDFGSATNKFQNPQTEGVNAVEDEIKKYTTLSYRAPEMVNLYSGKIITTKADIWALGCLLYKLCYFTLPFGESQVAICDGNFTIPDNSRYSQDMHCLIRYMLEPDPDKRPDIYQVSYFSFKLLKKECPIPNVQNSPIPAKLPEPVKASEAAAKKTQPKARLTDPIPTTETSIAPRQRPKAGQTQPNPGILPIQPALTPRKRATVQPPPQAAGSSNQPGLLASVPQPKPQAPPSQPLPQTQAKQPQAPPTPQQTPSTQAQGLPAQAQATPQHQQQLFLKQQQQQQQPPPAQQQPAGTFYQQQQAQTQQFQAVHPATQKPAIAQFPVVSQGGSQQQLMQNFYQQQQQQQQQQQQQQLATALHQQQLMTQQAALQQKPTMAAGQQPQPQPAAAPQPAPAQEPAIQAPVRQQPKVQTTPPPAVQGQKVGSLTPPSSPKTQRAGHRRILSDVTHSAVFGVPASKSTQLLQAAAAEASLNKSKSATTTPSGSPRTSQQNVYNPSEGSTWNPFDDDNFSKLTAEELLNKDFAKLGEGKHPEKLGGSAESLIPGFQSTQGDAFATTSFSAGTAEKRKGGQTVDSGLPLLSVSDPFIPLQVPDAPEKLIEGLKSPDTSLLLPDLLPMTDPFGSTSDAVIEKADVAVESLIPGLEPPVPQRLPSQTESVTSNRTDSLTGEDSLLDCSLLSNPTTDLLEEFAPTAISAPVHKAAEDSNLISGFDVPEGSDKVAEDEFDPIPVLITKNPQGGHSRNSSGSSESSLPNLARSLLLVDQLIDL
# How it was run: as §1
structure (smiles),measurement,setting,value
Nc1ncnc2c1ncn2[C@@H]1O[C@H](COP(=O)(O)OP(=O)(O)NP(=O)(O)O)[C@@H](O)[C@H]1O [adenylyl imidodiphosphate],NP40-soluble protein abundance,A0A087WZ62; concentration: 6mM,0.952 ± 0.014
same,NP40-soluble protein abundance,A0A087WZ62; concentration: 8mM,0.946 ± 0.028
same,NP40-soluble protein abundance,A0A087WZ62; concentration: 10mM,0.936 ± 0.017
same,NP40-soluble protein abundance,[1]; concentration: 1mM,1.13 ± 0.0059
same,NP40-soluble protein abundance,[1]; concentration: 2mM,1.07 ± 0.091
same,NP40-soluble protein abundance,[1]; concentration: 4mM,1.26 ± 0.049
same,NP40-soluble protein abundance,[1]; concentration: 6mM,1.24 ± 0.086
same,NP40-soluble protein abundance,[1]; concentration: 8mM,1.358 ± 0.011
same,NP40-soluble protein abundance,[1]; concentration: 10mM,1.29 ± 0.02
same,NP40-soluble protein abundance,A0A087X1K6|H0YK05|Q9Y2Y9; concentration: 1mM,0.998 ± 0.029
same,NP40-soluble protein abundance,A0A087X1K6|H0YK05|Q9Y2Y9; concentration: 2mM,0.998 ± 0.03
same,NP40-soluble protein abundance,A0A087X1K6|H0YK05|Q9Y2Y9; concentration: 4mM,0.971 ± 0.024
same,NP40-soluble protein abundance,A0A087X1K6|H0YK05|Q9Y2Y9; concentration: 6mM,1.01 ± 0.016
same,NP40-soluble protein abundance,A0A087X1K6|H0YK05|Q9Y2Y9; concentration: 8mM,0.991 ± 0.03
same,NP40-soluble protein abundance,A0A087X1K6|H0YK05|Q9Y2Y9; concentration: 10mM,0.996 ± 0.0047
same,NP40-soluble protein abundance,[2]; concentration: 1mM,0.946 ± 0.021
same,NP40-soluble protein abundance,[2]; concentration: 2mM,1 ± 0.057
same,NP40-soluble protein abundance,[2]; concentration: 4mM,0.951 ± 0.032
same,NP40-soluble protein abundance,[2]; concentration: 6mM,0.972 ± 0.029
same,NP40-soluble protein abundance,[2]; concentration: 8mM,0.962 ± 0.018
same,NP40-soluble protein abundance,[2]; concentration: 10mM,0.96 ± 0.016
same,NP40-soluble protein abundance,[3]; concentration: 1mM,1.07 ± 0.02
same,NP40-soluble protein abundance,[3]; concentration: 2mM,1.11 ± 0.041
same,NP40-soluble protein abundance,[3]; concentration: 4mM,1.11 ± 0.026
same,NP40-soluble protein abundance,[3]; concentration: 6mM,1.09 ± 0.024
same,NP40-soluble protein abundance,[3]; concentration: 8mM,1.08 ± 0.02
same,NP40-soluble protein abundance,[3]; concentration: 10mM,1.11 ± 0.012
